PubChem BioAssay (NCATS)
Inconclusive results are not listed. Active and inactive are the calls of the source. Calls come from the whole dose curve; as a rule, active = well fitted curve in the direction sought with a large enough effect; inconclusive = small, poorly fitted or top-dose-only effect, or another doubt; inactive = no such curve, though single readings can be large; an effect the other way counts as inactive or inconclusive.

How the values were obtained:
[1] = qHTS of pediatric cancer cell lines to identify multiple opportunities for drug repurposing: Primary screen for U-2 OS cells (AID 1347096); note: nearly all actives have a fitted effect of over 50% in size
Summary of the method: (§1)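 Cells (500-1,000/well) rested 5 h, then received compounds for 48 h; metabolically active cells were measured by CellTiter-Glo luminescence. Final concentrations spanned up to 46 µM (MIPE, 11-point) or 0.59 nM-46 µM (NPC, 8-point) in primary screens, 11-point in follow-ups.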

[2] = qHTS of pediatric cancer cell lines to identify multiple opportunities for drug repurposing: Primary screen for Saos-2 cells (AID 1347097); note: nearly all actives have a fitted effect of over 40% in size
Summary of the method: (§2)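 Plated cells (500-1,000 per well, growth media) were allowed to settle for 5 hours, treated with compound dilutions for 48 hours, then lysed with CellTiter-Glo for 15 min at room temperature before luminescence reading.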

[3] = qHTS of pediatric cancer cell lines to identify multiple opportunities for drug repurposing: Primary screen for SK-N-SH cells (AID 1347098); note: nearly all actives have a fitted effect of over 65% in size
Summary of the method: as §1

[4] = qHTS of pediatric cancer cell lines to identify multiple opportunities for drug repurposing: Primary screen for NB1643 cells (AID 1347099); note: nearly all actives have a fitted effect of over 50% in size
Summary of the method: as §2

[5] = qHTS of pediatric cancer cell lines to identify multiple opportunities for drug repurposing: Primary screen for LAN-5 cells (AID 1347100)
Summary of the method: as §1

[6] = qHTS of pediatric cancer cell lines to identify multiple opportunities for drug repurposing: Primary screen for Rh18 cells (AID 1347102); note: nearly all actives have a fitted effect of over 65% in size
Summary of the method: as §1

[7] = qHTS of pediatric cancer cell lines to identify multiple opportunities for drug repurposing: Primary screen for OHS-50 cells (AID 1347103); note: nearly all actives have a fitted effect of over 40% in size
Summary of the method: as §1

[8] = qHTS of pediatric cancer cell lines to identify multiple opportunities for drug repurposing: Primary screen for RD cells (AID 1347104); note: nearly all actives have a fitted effect of over 55% in size
Summary of the method: as §2

[9] = qHTS of pediatric cancer cell lines to identify multiple opportunities for drug repurposing: Primary screen for MG 63 (6-TG R) cells (AID 1347105); note: nearly all actives have a fitted effect of over 50% in size
Summary of the method: as §2

[10] = qHTS of pediatric cancer cell lines to identify multiple opportunities for drug repurposing: Primary screen for control Hh wild type fibroblast cells (AID 1347106); note: nearly all actives have a fitted effect of over 55% in size
Summary of the method: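 Cells (500-1,000/well) in growth media were settled 5 h at 37 degrees C, then given compounds for 48 h. Viability was read as CellTiter-Glo luminescence. Primary runs used MIPE at 11 points (0.78 nM-46 µM) and NPC at 8 points (0.59 nM-46 µM); follow-ups used 11 points.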

[11] = qHTS of pediatric cancer cell lines to identify multiple opportunities for drug repurposing: Primary screen for Rh30 cells (AID 1347107); note: nearly all actives have a fitted effect of over 75% in size
Summary of the method: as §1

[12] = qHTS of pediatric cancer cell lines to identify multiple opportunities for drug repurposing: Primary screen for Rh41 cells (AID 1347108); note: nearly all actives have a fitted effect of over 70% in size
Summary of the method: as §2

[13] = qHTS of pediatric cancer cell lines to identify multiple opportunities for drug repurposing: Confirmatory screen for NB1643 cells (AID 1347109); note: nearly all actives have a fitted effect of over 45% in size
Summary of the method: as §1

[14] = qHTS of pediatric cancer cell lines to identify multiple opportunities for drug repurposing: Confirmatory screen for A673 cells (AID 1347110);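 note: cells exposed to compound for 48 h before the viability read; nearly all actives have a fitted effect of over 65% in size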
Summary of the method: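 Cells plated at 500-1,000/well were treated five hours later with multi-point dilutions up to 46 µM final. After two days, CellTiter-Glo was added and luminescence read.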

[15] = qHTS of pediatric cancer cell lines to identify multiple opportunities for drug repurposing: Confirmatory screen for SK-N-MC cells (AID 1347111);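 note: cells exposed to compound for 48 h before the readout; nearly all actives have a fitted effect of over 70% in size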
Summary of the method: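 Seed 500-1,000 cells/well; rest 5 h at 37 degrees C. Pin-transfer compounds, 11-point titration. Incubate 48 h. Add CellTiter-Glo, 15 min RT, read luminescence.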

[16] = qHTS of pediatric cancer cell lines to identify multiple opportunities for drug repurposing: Confirmatory screen for LAN-5 cells (AID 1347113); note: nearly all actives have a fitted effect of over 65% in size
Summary of the method: as §1

[17] = qHTS of pediatric cancer cell lines to identify multiple opportunities for drug repurposing: Confirmatory screen for NB-EBc1 cells (AID 1347115);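 note: cells exposed to compound for 48 h before the viability read; nearly all actives have a fitted effect of over 45% in size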
Summary of the method: as §1

[18] = qHTS of pediatric cancer cell lines to identify multiple opportunities for drug repurposing: Confirmatory screen for DAOY cells (AID 1347114); note: nearly all actives have a fitted effect of over 65% in size
Summary of the method: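 Viability measured as metabolically active cells via CellTiter-Glo luminescence following 48 hours of compound exposure, 11-point dilutions in confirmatory testing. 500-1,000 cells/well plated 5 hours before dosing; controls were DMSO and 2.3 µM bortezomib.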

[19] = qHTS of pediatric cancer cell lines to identify multiple opportunities for drug repurposing: Primary screen for BT-12 cells (AID 1347101); note: nearly all actives have a fitted effect of over 25% in size
Summary of the method: as §1

[20] = qHTS of pediatric cancer cell lines to identify multiple opportunities for drug repurposing: Confirmatory screen for BT-12 cells (AID 1347112); note: nearly all actives have a fitted effect of over 55% in size
Summary of the method: as §1

Measured: Potency
Potency is the fitted concentration of half-maximal effect.

CNC(=O)c1c(F)cccc1Nc1nc(Nc2cc3c(cc2OC)CCN3C(=O)CN(C)C)nc2[nH]ccc12
active: [2] 2.09 µM | [3] 8.57 µM | [4] 0.132 µM | [5] 0.0526 µM | [6] 8.33 µM | [7] 0.344 µM | [8] 0.662 µM | [9] 18.7 µM | [11] 2.96 µM | [12] 0.148 µM | [13] 0.465 µM | [14] 11.7 µM | [15] 0.414 µM | [16] 0.208 µM | [17] 5.85 µM
inactive: [1] | [10]

CCn1cc(-c2ccnc3[nH]c(-c4cccc(CN(C)C)c4)cc23)c(-c2ccc(NC(=O)N(C)C)cc2)n1
active: [1] 18.7 µM | [2] 3.72 µM | [3] 3.04 µM | [4] 3.32 µM | [5] 0.0264 µM | [6] 16.6 µM | [7] 3.85 µM | [8] 10.5 µM | [9] 4.69 µM | [10] 20.9 µM | [11] 14.8 µM | [12] 5.9 µM | [13] 3.69 µM | [14] 1.85 µM | [15] 0.0657 µM | [16] 6.57 µM | [18] 18.5 µM

C=CC(=O)Nc1cc2c(Nc3ccc(F)c(Cl)c3)ncnc2cc1C#CC(C)(C)N1CCN(C)CC1
active: [1] 7.43 µM | [2] 4.18 µM | [3] 3.83 µM | [4] 0.526 µM | [5] 2.96 µM | [19] 21.7 µM | [6] 4.69 µM | [8] 5.9 µM | [9] 5.9 µM | [11] 11.8 µM | [12] 9.35 µM | [13] 5.37 µM | [14] 4.27 µM | [15] 1.91 µM | [20] 17 µM | [16] 5.37 µM | [18] 4.79 µM | [17] 15.1 µM
inactive: [10]

Cc1ccc(-c2ncn(-c3ccc(Nc4nccc(-c5cccc(N6CCOCC6)c5)n4)cc3)n2)cn1
active: [1] 0.235 µM | [2] 0.0935 µM | [3] 0.383 µM | [4] 0.0526 µM | [5] 0.0662 µM | [19] 0.122 µM | [6] 0.0526 µM | [8] 0.105 µM | [9] 0.0935 µM | [10] 0.166 µM | [12] 0.132 µM | [13] 0.107 µM | [14] 0.17 µM | [15] 0.12 µM | [20] 0.214 µM | [16] 0.0955 µM | [18] 0.24 µM

c1nc2nc(Nc3ccc(N4CCOCC4)cc3)nc(NC3CCCCC3)c2[nH]1
active: [2] 4.69 µM | [3] 4.29 µM | [4] 1.66 µM | [5] 0.469 µM | [19] 21.7 µM | [6] 9.35 µM | [9] 11.8 µM | [11] 11.8 µM | [12] 5.9 µM
inactive: [1] | [10]

Cc1cc(Nc2cc(NC(=O)c3c(Cl)cccc3Cl)ccn2)nc(N)n1
inactive: [11]
active: [1] 18.7 µM | [2] 1.05 µM | [3] 6.07 µM | [4] 11.8 µM | [5] 1.87 µM | [19] 0.544 µM | [7] 8.63 µM | [8] 0.935 µM | [9] 11.8 µM | [13] 5.85 µM | [14] 0.603 µM | [15] 0.657 µM | [20] 1.31 µM | [16] 9.27 µM

CN1CCN(Cc2ccc(NC(=O)Nc3ccc(Oc4cc(NC(=O)C5CC5)ncn4)cc3)cc2C(F)(F)F)CC1
active: [2] 0.59 µM | [3] 0.764 µM | [4] 0.526 µM | [5] 2.35 µM | [19] 0.485 µM | [8] 0.662 µM | [9] 1.87 µM | [10] 8.33 µM | [11] 20.9 µM | [12] 0.469 µM | [13] 1.85 µM | [14] 0.131 µM | [15] 0.131 µM | [20] 0.465 µM | [16] 1.04 µM | [18] 0.522 µM | [17] 23.3 µM
inactive: [1]

Clc1cccc(-n2nnnc2NCc2ccccc2Oc2ccccn2)c1Cl
inactive: [1] | [2] | [3] | [4] | [5] | [6] | [8] | [9] | [10] | [11]

Cc1[nH]c2ccccc2c1CCNCc1ccc(C=CC(=O)NO)cc1
active: [1] 0.469 µM | [2] 0.264 µM | [3] 0.271 µM | [4] 0.187 µM | [5] 0.105 µM | [19] 0.611 µM | [6] 0.0935 µM | [9] 0.469 µM | [10] 1.87 µM | [12] 0.235 µM | [13] 0.117 µM | [14] 0.329 µM | [15] 0.0827 µM | [20] 0.737 µM | [16] 0.261 µM | [17] 0.369 µM

COc1ccc(-n2nc(C(N)=O)c3c2C(=O)N(c2ccc(N4CCCCC4=O)cc2)CC3)cc1
not listed: [10] | [15] | [16] | [18] | [19]
inactive: all other assays above
